# Laboratory results: paper PMC5540273 (PLoS ONE, 2017)
# Columns and labels:
# Conditions in all cases: concentration: 1 μM, replicates: in singlicate; n = 1
# PRKR = system: T1, PRKR
# T1 construct: gene EIF2AK2
# PRKX = system: PRKX
# PRP4 = system: PRP4
# PYK2 = system: T2, PYK2
# T2 construct: gene PTK2B
# QSK = system: QSK
# RAF1 = system: RAF1
# RET = system: RET
# RIOK1 = system: RIOK1
# RIOK2 = system: RIOK2
# RIOK3 = system: RIOK3
# RIPK1 = system: RIPK1
# RIPK2 = system: RIPK2
# RIPK4 = system: RIPK4
# RIPK5 = system: RIPK5
# ROCK1 = system: ROCK1
# ROCK2 = system: ROCK2
# ROS1 = system: ROS1
# [1] = system: RPS6KA4(Kin.Dom.1-N-terminal)
# [2] = system: RPS6KA4(Kin.Dom.2-C-terminal)
# [3] = system: RPS6KA5(Kin.Dom.1-N-terminal)
# 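Also: KINOMEscan kinase panel screen.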
Structure (SMILES),%Inh (PRKR) [%],%Inh (PRKX) [%],%Inh (PRP4) [%],%Inh (PYK2) [%],%Inh (QSK) [%],%Inh (RAF1) [%],%Inh (RET) [%],%Inh (RIOK1) [%],%Inh (RIOK2) [%],%Inh (RIOK3) [%],%Inh (RIPK1) [%],%Inh (RIPK2) [%],%Inh (RIPK4) [%],%Inh (RIPK5) [%],%Inh (ROCK1) [%],%Inh (ROCK2) [%],%Inh (ROS1) [%],%Inh [1] [%],%Inh [2] [%],%Inh [3] [%]
CCn1c(-c2ccncc2)nc2cnccc21 [SB-735216],0,0,18,1,27,6,0,12,20,0,0,15,10,14,31,13,2,0,11,0
FC(F)(F)c1cc(Nc2nccc(-c3c(-c4ccc(Cl)cc4)nn4ncccc34)n2)ccc1Cl [GW829351],26,0,14,0,0,1,0,0,0,0,0,6,0,0,50,0,0,0,0,0
CC(C)N1CCC(n2cnc(-c3ccc(F)cc3)c2-c2ccnc(N)n2)CC1 [SB-223132],18,0,41,12,0,33,2,0,0,60,4,48,0,0,1,0,0,14,0,7
COc1ccc(Nc2nccc(N3CCC(NC(=O)c4cccc(NC(C)=O)c4)C3)n2)cc1 (stereo not drawn) [GSK1379732],0,0,48,0,0,0,0,37,0,0,21,7,0,0,33,50,8,21,0,9
Clc1ccc(-c2cc(-c3c[nH]nc3-c3ccccn3)ccn2)cc1 [GW681251],11,12,9,0,0,4,27,19,2,0,0,37,0,0,0,12,0,2,0,6
Clc1cc(Nc2ncnc3cc[nH]c23)ccc1OCc1ccccn1,0,13,19,9,0,17,17,24,42,0,0,27,23,31,0,0,6,9,11,3
CCc1nc(-c2cccc(C)c2)c(-c2ccnc(NC(=O)c3ccccc3)c2)s1,0,0,10,11,0,22,0,14,8,4,0,52,42,0,35,0,0,0,8,3
CN1c2ccc(-c3ccc(C(=O)NCCO)cc3)cc2-c2[nH]ncc2S1(=O)=O,1,0,0,6,5,0,13,30,22,17,1,13,0,27,0,41,8,25,49,0
Cl.Fc1ccccc1COc1ccc(Nc2ncnc3ccc(-c4nnc(C(F)(F)F)o4)cc23)cc1Cl [GW424170],0,0,16,14,0,7,0,22,0,18,9,28,0,0,10,4,11,10,0,6
OCCOCCn1ccc2ncnc(Nc3ccc(Oc4cccc(Cl)c4)c(Cl)c3)c21,0,3,9,0,0,5,0,0,0,0,0,48,0,0,0,0,0,17,0,0
O=C(Nc1n[nH]c2nc(-c3ccco3)c(Br)cc12)c1ccc(CN2CCCC2)cc1.O=C(O)[C@H](O)[C@@H](O)C(=O)O [SB-742352],0,0,0,42,0,17,28,0,0,0,33,47,0,0,0,0,12,10,8,0
Cl.Cn1ccc(-c2cccc(Nc3ccnc4cc(-c5nccs5)ccc34)c2)n1 [GW525701],5,0,61,45,4,18,5,14,22,0,0,16,23,0,26,39,0,0,0,24
